Measurements: PubChem BioAssay AID2238 (Southern Research Specialized Biocontainment Screening …, 2010)
The source made the active and inactive calls. The rule behind the calls is not given here.

Experiment: West Nile virus CPE inhibition, SAR follow-up, cell-based, synthesized analogs (AID 2238)
Conditions: max CPE inhibition: measured here: maximum CPE inhibition observed, at 40 µM, stronger effect = higher value unless noted

| Compound | max CPE inhibition | outcome |
| --- | --- | --- |
| Cc1cccc2nc3n(c(=O)c12)CCC3 | 1.92% | inactive |
| O=c1c2cc([N+](=O)[O-])ccc2nc2n1CCC2 | 0.23% [measured here: maximum CPE inhibition observed, at 1.25 µM, stronger effect = higher value] | inactive |
| O=[N+]([O-])c1ccc2c(c1)C(O)N1CCCC1=N2 (stereo not given) | 1.83% | inactive |
| COc1ccc(-c2csc(N(CCCN(C)C)C(=O)c3ccccc3F)n2)cc1 | 3.61% [measured here: maximum CPE inhibition observed, at 80 µM, stronger effect = higher value] | inactive |
| Oc1ccccc1C(Nc1nccs1)c1ccc2cccnc2c1O (stereo not given) | 8.25% [measured here: maximum CPE inhibition observed, at 5 µM, stronger effect = higher value] | inactive |
| COc1cccc(NC(=O)CSc2nc3ccccc3c(=O)n2-c2ccc(F)cc2)c1 | 1.33% | inactive |
| CCCCN(C(=O)c1ccccc1Cl)c1nc(-c2ccc(OC)cc2)cs1 | 1.9% | inactive |
| COc1ccccc1NC(=O)CSc1nc2ccccc2c(=O)n1-c1ccc(F)cc1 | 0.86% [measured here: maximum CPE inhibition observed, at 20 µM, stronger effect = higher value] | inactive |
| COc1ccc(-c2csc(N(CCCBr)C(=O)c3ccccc3Cl)n2)cc1 | 1.23% | inactive |
| O=C(Nc1nc(-c2ccccc2)cs1)c1ccccc1Cl | 0.47% [measured here: maximum CPE inhibition observed, at 0.16 µM, stronger effect = higher value] | inactive |
